Beta2AR agonist = beta2AR agonists driving receptor internalization, primary screen, cell-based, FAP fluorogen, flow cytometry; Am2.2-beta2AR cells; AID 504454, 2011; Beta-2 adrenergic receptor (Homo sapiens), P07550; actives 0.43% (n = 340,000); response, % (test concentration not listed);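 active = response above a set limit, near 3 SD of response in nonfluorescent compounds, cut at about 42% in these data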
Target sequence (P07550 whole entry, looked up): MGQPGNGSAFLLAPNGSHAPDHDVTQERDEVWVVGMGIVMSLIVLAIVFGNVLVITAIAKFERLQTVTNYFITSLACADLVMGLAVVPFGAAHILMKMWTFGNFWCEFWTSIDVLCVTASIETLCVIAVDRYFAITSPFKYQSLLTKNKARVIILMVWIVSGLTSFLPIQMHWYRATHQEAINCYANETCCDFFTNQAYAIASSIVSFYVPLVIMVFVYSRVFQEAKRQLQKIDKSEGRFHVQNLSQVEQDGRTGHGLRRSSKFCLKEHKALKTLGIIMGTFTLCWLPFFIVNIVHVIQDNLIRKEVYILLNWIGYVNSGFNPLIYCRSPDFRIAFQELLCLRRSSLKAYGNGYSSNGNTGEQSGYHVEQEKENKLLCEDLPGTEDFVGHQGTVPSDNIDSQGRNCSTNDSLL
tim10-1 inh = growth inhibitors of tim10-1 mutant yeast, primary screen, luminescence, uHTS | S. cerevisiae tim10-1 ts strain growth, BacTiter-Glo, 24 h | inhibition, % at 20 µM | actives 2.2% (n = 330,000) | AID 463190, 2010;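 active = inhibition of at least 40%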;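 note: mutant grown at 25 °C; 0% = DMSO wells with yeast and 100% = wells holding no yeast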
TIM10 inh = growth inhibitors of isogenic TIM10 control yeast, primary screen, counter-screen for tim10-1 yeast inhibitor project, luminescence, uHTS; S. cerevisiae TIM10 strain growth, BacTiter-Glo luminescence, 24 h; inhibition, % at 10 µM; actives 1.4% (n = 330,000);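 active = inhibition of 40% or more at the single tested concentration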;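 note: wild-type TIM10 isogenic control strain grown at permissive 25 °C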
tim23-1 inh = growth inhibitors of tim23-1 mutant yeast, primary screen, luminescence, uHTS | S. cerevisiae tim23-1 growth, BacTiter-Glo luminescence, 24 h | inhibition, % at 20 µM | actives 1.3% (n = 330,000);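 active = growth inhibition of the mutant yeast at or above 50%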;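 note: temperature-sensitive mutant grown at 25 °C; plate controls were DMSO-treated mutant yeast for no effect and medium wells lacking yeast for full effect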
PfHsp90 yeast 2 = growth inhibition of PfHsp90-expressing yeast, primary screen, antimalarial PfHsp90 inhibitor project, S. cerevisiae, BacTiter-Glo luminescence, single point, set 2; BacTiter-Glo ATP, 48 h; yeast lacking PDR1 and PDR3 efflux regulators; inhibition, % at 9.4 µM; actives 0.32% (n = 310,000);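 active = every replicate shows inhibition above about 80%, whatever the replicate mean, limit read from the data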;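 note: 0% = DMSO neutral controls and 100% = 20 µM radicicol positive controls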
tim23-1 conf = tim23-1 mutant yeast growth inhibitors, confirmation, luminescence, single concentration | actives 83% (n = 4,400) | inhibition, % at 20 µM | shares compounds with tim23-1 inh | S. cerevisiae tim23-1 growth, BacTiter-Glo luminescence, 24 h;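 active = inhibition above about 39% in either of two replicate wells at 20 µM, limit read from the data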;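 note: temperature-sensitive tim23-1 mutant grown at 25 °C; 0% = DMSO wells with yeast and 100% = medium wells without yeast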
* hit, by the source's call; · = no result given. Hits are enriched below; roughly 3.8% of the tested compounds scored in any of these assays.

SMILES | Beta2AR agonist | tim10-1 inh | TIM10 inh | tim23-1 inh | PfHsp90 yeast 2 | tim23-1 conf
Cc1ccn2cc(-c3ccc(NC(=O)c4ccco4)cc3)nc2c1 | -17.5 | -37.5 | 31.6 | 56.0* | 16.0 | 47.5*
O=C(Nc1nc(-c2ccc(Cl)s2)cs1)c1ccco1 | -5.6 | 20.8 | 28.6 | 62.2* | 16.4 | 67.2*
COc1ccc(C(=O)CSc2nccn2C)c(OC)c1 | 16.1 | 16.2 | 12.6 | 18.3 | -8.9 | ·
O=C(Cc1cccc(NC(=O)C2CCN(C(=O)CCc3ccccc3)CC2)c1)Nc1cccc(C(=O)N2CCCCC2)c1 | 5.9 | · | · | · | -14.0 | ·
COc1ccc(-c2[nH]ncc2/C=N/NC(=O)c2ccncc2)c(OC)c1 | -5.4 | 12.6 | 10.3 | 12.1 | 14.1 | ·
S=C(NCc1ccco1)Nc1ccccc1Cl | 21.2 | 15.7 | 13.4 | 4.1 | -2.2 | ·
Cc1ccnc(NC(=O)c2ccc(S(=O)(=O)N3CCC(C)CC3)cc2)c1 | 10.2 | 38.0 | 22.5 | 31.1 | -5.4 | ·
CCOC(=O)c1cnc2c(Cl)c(Cl)ccc2c1NCCN1CCOCC1 | -10.2 | 26.8 | 16.4 | 27.9 | 15.6 | ·
CCn1cc(Br)c(C(=O)Nc2ccc(F)c(Cl)c2)n1 | -10.5 | 28.0 | 26.9 | 53.5* | 8.4 | 44.5*
CSc1nnc(C(C)(C)C)c(=O)n1/N=C/c1ccccc1 | 2.2 | 24.6 | 33.2 | 52.7* | 7.7 | 50.6*
CC1=NN(c2ccccc2)C(=O)/C1=C/c1ccc(Cl)cc1 | 5.1 | 23.6 | 25.4 | 41.6 | -4.1 | ·
O=C(OCC(=O)C12CC3CC(CC(C3)C1)C2)c1ccc(O)cc1 | 1.5 | -6.0 | -3.1 | 63.3* | 99.4* | 60.8*
Fc1ccc(Cc2nnc(-c3cccs3)o2)cc1 | 2.4 | 1.6 | 4.6 | 3.9 | 7.3 | ·
COC(=O)C(C#N)c1nc2ccccc2nc1N1CCN(Cc2ccc3c(c2)OCO3)CC1 (centres undefined) | · | 18.0 | 4.2 | 8.1 | · | ·
O=C(COC(=O)c1ccc2ncsc2c1)Nc1ncc(Cl)cc1Cl | -1.9 | 12.4 | -1.0 | 13.7 | 9.0 | ·
O=[N+]([O-])c1ccc(N=Nc2c(O)[nH]c3ccc(F)cc23)cc1 | -0.9 | 35.1 | 2.8 | 50.0* | -22.2 | 13.1
O=C(Nc1ccc(-c2ccc(N3CCCCC3)nn2)cc1)c1ccco1 | 30.2 | 26.7 | 30.1 | 62.8* | · | 66.4*
Cn1nnnc1SCc1cc(=O)n2ccsc2n1 | -2.7 | -11.3 | 1.7 | -7.5 | 3.5 | ·
COc1cc(/C=C/[N+](=O)[O-])ccc1OC(=O)c1cc2ccccc2oc1=O | 53.9* | 20.8 | 24.8 | 79.6* | 106.3* | 73.4*
O=c1c(Cl)c(N2CCOCC2)cnn1-c1ncc(C(F)(F)F)cc1Cl | 8.0 | 19.5 | -4.7 | 10.7 | -16.5 | ·
COc1ccc(OC)c(/C=C/C(=O)N(C)CC(=O)Nc2cc(C)ccc2C)c1 | -1.3 | 1.0 | 4.4 | 18.3 | -9.0 | ·
Cc1ccc(-n2cnc3c(=O)[nH]cnc32)cc1[N+](=O)[O-] | -7.3 | · | · | · | 11.6 | ·
O=C1Nc2ccccc2N=C(c2ccccc2)C1Br (centres undefined) | -12.4 | 11.1 | 13.7 | 5.8 | -14.8 | ·
CN(NC(=O)NN(C)C(=O)c1ccccc1)C(=O)c1ccccc1 | -4.0 | · | · | · | -16.1 | ·
CC(O)CNc1nc(N)[nH]c(=O)c1N=Nc1ccccc1 (centres undefined) | -0.9 | · | · | · | -8.3 | ·
SMILES | Beta2AR agonist | tim10-1 inh | TIM10 inh | tim23-1 inh | PfHsp90 yeast 2 | tim23-1 conf
CN(CCOc1ccc(Cl)cc1)C(=O)Cc1ccc(S(=O)(=O)N2CCOCC2)s1 | 0.1 | 8.8 | 17.6 | 17.9 | 10.5 | ·
CC(C)c1ccc(NC2CCCN(C(=O)c3ccsc3)C2)cc1 (centres undefined) | 5.9 | 28.7 | 13.5 | 30.3 | -9.0 | ·
COc1cc(C)ccc1OCc1cc(C(=O)N(C)CCCN2CCOCC2)no1 | 1.5 | 3.7 | -6.0 | 4.7 | -5.2 | ·
Cc1cccc(NC(=O)Cn2c(=O)n3nc(CCn4nc(C)cc4C)nc3c3ccccc32)c1 | -15.2 | 11.6 | 11.0 | 10.8 | -1.5 | ·
N=C1/C(=C\c2coc3ccccc3c2=O)C(=O)N=C2SC(c3ccncc3)=NN12 | -8.0 | 22.0 | 34.6 | 53.5* | -62.6 | 5.8
CC(C)(C)c1csc(NC(=O)c2cccs2)n1 | 1.8 | -14.0 | 35.8 | 55.6* | 29.4 | 34.1
COc1ccc(-c2nc(C(=O)NCCCN3CCOCC3)cc3c2[nH]c2ccccc23)cc1OC | 2.3 | 16.8 | -3.0 | 2.7 | 47.2 | ·
Cc1cnc(NC(=O)c2sc(Nc3ccccc3)nc2N)o1 | 1.1 | -1.6 | 36.3 | 53.4* | 8.0 | 55.0*
O=C(Nc1ccc(Cl)cc1)c1cccs1 | -9.4 | -4.8 | 36.8 | 61.1* | -2.6 | 58.6*
Cc1ccc(N/C=C/C(=O)c2ccc(C)cc2)cc1 | 9.3 | 1.7 | -20.2 | 6.4 | -1.0 | ·
Cc1cc(NC(=O)CN2CCc3ccccc3C2)nc2c1c(=O)oc1ccccc12 | 23.0 | 24.5 | 30.0 | 53.1* | -5.3 | 62.4*
O=C(CC(=O)c1cc(Cl)ccc1O)c1ccccc1 | 11.9 | 34.2 | 23.1 | 55.5* | -38.8 | 65.0*
CCOCCCNC(=S)N1CCN(c2nc(-c3ccccc3)cs2)CC1 | -4.0 | 19.1 | 8.4 | 33.8 | -4.5 | ·
CN(C)CCC(C(=O)c1ccccc1)c1cccnc1 (centres undefined) | 1.0 | · | · | · | -0.3 | ·
O=C(Oc1ccc(O)cc1)C12CC3CC(CC(C3)C1)C2 | 5.0 | -19.0 | 25.3 | 63.2* | -24.4 | 65.6*
CCOC(=O)N=Nc1c(O)n(CC(=O)OC)c2ccccc12 | 1.6 | 8.0 | 3.2 | 0.8 | 9.4 | ·
Cc1nc2ccc(NC(=O)c3cccs3)cc2c(=O)n1Cc1ccc(Cl)cc1 | 5.5 | 32.5 | 33.3 | 62.4* | 15.1 | 45.9*
Cc1ccc(-c2nc3ccc(Cl)cc3c(=O)n2O)cc1 | -4.5 | 8.3 | 38.2 | 62.9* | 14.6 | 55.2*
CCN(CC)c1ccc(/C=N/NC(=O)c2cccc(S(=O)(=O)N3CCOCC3)c2)c(O)c1 | 10.0 | 23.4 | 7.1 | -11.3 | -12.0 | ·
COc1cccc(C(=O)c2c(-c3ccccc3)ncc3cc(OC)c(OC)cc23)c1 | -5.7 | 21.3 | -13.2 | 53.7* | -4.1 | 32.5
Cc1ccc(Nc2nc3ccccc3s2)c(C)c1 | 6.6 | 38.3 | 37.1 | 58.4* | -15.1 | 45.8*
O=C(NCC(=O)N(c1cnc2ccccc2c1)C(C(=O)NC1CCCC1)c1ccncc1)c1ccco1 (centres undefined) | -0.1 | 2.0 | 12.9 | 68.0* | 3.6 | 9.4
CCn1c(CNC(=O)c2cccc(C)c2)nnc1SCC(=O)Nc1nnc(C)s1 | -4.7 | 1.6 | -5.9 | 5.1 | 5.7 | ·
Cc1ccc2oc(C(=O)N3CCCCCC3)c(C)c2c1 | -13.6 | 8.1 | -14.6 | 33.3 | -1.8 | ·

Bioassay records: PubChem BioAssay, several laboratories
